Experimental data from PubChem BioAssay AID1159580 (chemical genetic matrix, 2015).
Values joined by “and” are separate entries in the source; they are usually repeats but may differ in a detail not shown here. Equal entries are not always repeated. Out of some 5,500 compounds screened, about 2,000 (36%) were called active. Another 18% or so got no clear call; they are omitted. No stated cut-off is given here; in the data, active means normalized growth mostly below about 0.91 (no sharp cut-off); inconclusive means no clear call, values can overlap the other calls; inactive means mostly above about 0.92. The list shows a part of the results.

Experiment: chemical genetic growth profiling, strain panel (AID 1159580);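 further: tested at 20 µM; growth read once vehicle control cultures reached saturation at 30 °C; 1 = growth at the plate median or of vehicle wells; lower values mean less growth of the strain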
Details: S. cerevisiae deletion strains, growth OD

Measured: normalized growth

CN[C@@H](C)[C@@H](O)c1ccccc1
inactive: locus YAL021C, strain ccr4, active compounds read low 0.987 | locus YAL026C, strain drs2, active compounds read low 0.995 | locus YAL030W, strain snc1, active compounds read low 0.995 | locus YBL061C, strain skt5, active compounds read low 0.992 | locus YBR009C, strain hhf1, active compounds read low 1.02 | locus YBR021W, strain FUR4, active compounds read low 1.01 | locus YBR023C, strain chs3, active compounds read low 0.981 | locus YBR171W, strain sec66, active compounds read low 0.993 | locus YBR229C, strain ROT2, active compounds read low 0.949 | locus YBR231C, strain swc5, active compounds read low 0.996 | locus YBR279W, strain paf1, active compounds read low 1 | locus YCL011C, strain gbp2, active compounds read low 0.971 | locus YCL016C, strain dcc1, active compounds read low 0.987 | locus YCL029C, strain bik1, active compounds read low 0.976 | locus YCL069W, strain vba3, active compounds read low 0.995 | locus YCR088W, strain abp1, active compounds read low 0.995 | locus YDL005C, strain med2, active compounds read low 0.994 | locus YDL035C, strain GPR1, active compounds read low 0.949 | locus YDL040C, strain nat1, active compounds read low 1 | locus YDL074C, strain BRE1, active compounds read low 1.01 | locus YDL101C, strain DUN1, active compounds read low 1 | locus YDL185W, strain tfp1, active compounds read low 0.961 | locus YDL192W, strain arf1, active compounds read low 0.989 | locus YDR001C, strain nth1, active compounds read low 0.996 | locus YDR069C, strain doa4, active compounds read low 0.993 | locus YDR101C, strain arx1, active compounds read low 0.998 | locus YDR137W, strain rgp1, active compounds read low 0.982 | locus YDR159W, strain sac3, active compounds read low 0.943 | locus YDR162C, strain NBP2, active compounds read low 0.929 | locus YDR195W, strain ref2 0.977 | locus YDR297W, strain sur2, active compounds read low 1 | locus YDR318W, strain mcm21, active compounds read low 0.986 | locus YDR334W, strain swr1, active compounds read low 1.01 | locus YDR335W, strain msn5, active compounds read low 1 | locus YDR388W, active compounds read low 0.992 | locus YDR392W, strain spt3, active compounds read low 0.911 | locus YDR502C, strain sam2, active compounds read low 1.01 | locus YEL003W, strain gim4, active compounds read low 0.996 | locus YEL037C, strain rad23, active compounds read low 0.985 | locus YEL061C, strain CIN8 (second series), active compounds read low 0.989 | locus YEL061C, strain CIN8, active compounds read low 0.989 | locus YER015W, strain faa2, active compounds read low 1 | locus YER016W, strain bim1, active compounds read low 0.984 | locus YER110C, active compounds read low 0.987 | locus YER111C, strain swi4, active compounds read low 0.996 | locus YER155C, strain BEM2 (second series), active compounds read low 0.997 | locus YER155C, strain BEM2, active compounds read low 0.999 | locus YER167W, strain BCK2, active compounds read low 0.982 | locus YFR010W, strain ubp6, active compounds read low 0.992 | locus YGL078C, strain dbp3, active compounds read low 0.996 | locus YGL086W, strain mad1, active compounds read low 0.996 | locus YGL167C, strain pmr1, active compounds read low 1 | locus YGL173C, strain kem1, active compounds read low 0.988 | locus YGL227W, strain vid30, active compounds read low 0.982 | locus YGL240W, strain doc1, active compounds read low 1 | locus YGL248W, strain PDE1, active compounds read low 1.01 | locus YGL253W, strain hxk2, active compounds read low 0.985 | locus YGR135W, strain pre9, active compounds read low 0.989 | locus YGR252W, strain gcn5, active compounds read low 1.01 | locus YHR013C, strain ard1, active compounds read low 0.961 | locus YHR027C, strain rpn1, active compounds read low 1 | locus YHR030C, strain SLT2, active compounds read low 0.977 and 1.04 | locus YHR079C, strain IRE1 (second series), active compounds read low 0.993 | locus YHR079C, strain IRE1, active compounds read low 1.02 | locus YHR094C, strain hxt1, active compounds read low 0.985 | locus YHR129C, strain ARP1, active compounds read low 0.994 | locus YHR142W, strain chs7, active compounds read low 0.976 | locus YHR200W, strain rpn10, active compounds read low 0.984 | locus YIL066C, strain RNR3, active compounds read low 0.926 | locus YIL073C, strain SPO22, active compounds read low 0.973 | locus YIL125W, strain kgd1, active compounds read low 0.987 | locus YIR030C, strain dcg1, active compounds read low 0.996 | locus YJL092W, strain hpr5, active compounds read low 0.999 | locus YJL095W, strain BCK1 (second series), active compounds read low 0.994 | locus YJL095W, strain BCK1, active compounds read low 1.06 and 1.01 | locus YJL115W, strain asf1, active compounds read low 0.999 | locus YJL129C, strain trk1, active compounds read low 1.01 | locus YJL134W, strain LCB3, active compounds read low 0.98 | locus YJL154C, strain vps35, active compounds read low 0.996 | locus YJL164C, strain tpk1, active compounds read low 1 | locus YJL166W, strain qcr8, active compounds read low 1.01 | locus YJL168C, strain set2, active compounds read low 0.995 | locus YJL187C, strain SWE1 (second series), active compounds read low 1.03 | locus YJR043C, strain POL32, active compounds read low 0.938 | locus YJR066W, strain TOR1, active compounds read low 0.982 | locus YKL009W, strain mrt4, active compounds read low 0.998
